The text below walks through data of PubChem BioAssay (Tox21).

For experiment [1], the target named is Thyrotropin-releasing hormone receptor (Homo sapiens) (UniProt P34981). The experiment is described as follows: qHTS assay to identify small molecule agonists of the thyrotropin-releasing hormone receptor (TRHR) signaling pathway (AID 1346891; calls by dose curve;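 further: HEK293 cells expressing TRHR with calcium dye readout; series mostly up to about 58 µM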). The method in brief:
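Overnight-plated (18 h, 37 °C, 5% CO2) TRHR-Hek293 cells; 2 h calcium dye at 37 °C; compound in DMSO; 3-min kinetic fluorescence read.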
(In qHTS, concentration-response curves come from the screen itself.)

The nature of experiment [2]: Human pregnane X receptor (PXR) small molecule agonists, qHTS cell viability counter screen (AID 1346977). Further: nearly all actives have a fitted effect of over 50% in size. The method in brief: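 After a 5hr pre-incubation, PXR-Luc HepG2 cells received compounds plus positive control in DMSO and were kept 24hr at 37C. Cell viability was quantified by fluorescence from CellTiter-Fluor added for the final hour.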
Experiment [3] in a line: Caspase-3/7 induction in HepG2 cells by small molecules, qHTS assay (AID 1346978). Further: nearly all actives have a fitted effect of over 15% in size. The method in brief:
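Wild-type HepG2 cells, 2,000/well, settled 5 hr at 37 C and 5% CO2, then compound-treated for 17 hr; caspase-3/7 activity read by luminescent Caspase-Glo 3/7 after 30 min at room temperature.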

Experiment [4] is described as follows: Caspase-3/7 induction in CHO-K1 cells by small molecules, qHTS cell viability counter screen (AID 1346979). Further: nearly all actives have a fitted effect of over 35% in size. The method, boiled down: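 Multiplexed with Caspase-Glo 3/7 in CHO-K1 cells, this counter screen added CellTiter-Fluor after 16hr of compound exposure and recorded fluorescence 1hr later.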
A short description of experiment [5]: Caspase-3/7 induction in HepG2 cells by small molecules, qHTS cell viability counter screen (AID 1346981). Further: series mostly up to about 92 µM; nearly all actives have a fitted effect of over 30% in size. The method in brief: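 In this quantitative HTS counter screen, compounds delivered in DMSO were left on unmodified HepG2 cells for 16 hr at 37 C. Viability was then determined fluorometrically with CellTiter-Fluor, in parallel with caspase-3/7 induction in the same wells.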

For experiment [6], the target named is Nuclear receptor subfamily 1 group I member 2 (Homo sapiens) (UniProt O75469). Nature of the experiment: Human pregnane X receptor (PXR) small molecule agonists, qHTS assay (AID 1346982). Further: nearly all actives have a fitted effect of over 35% in size. Further: potency means the concentration at half of the fitted maximal effect. The method in brief: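 Reporter HepG2 cells expressing PXR-Luc are cultured in charcoal-stripped FBS (5%), treated with compounds for 24 hr at 37 C, and assayed by ONE-Glo luminescence after 30 min at room temperature.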

The target in experiment [7] is Cytochrome P450 2D6 (Homo sapiens) (UniProt P10635). The experiment is described as follows: Cytochrome P450 Family 2 Subfamily D Member 6 (CYP2D6) small molecule antagonists: luciferase reporter qHTS assay (AID 1671196). Further: nearly all actives have a fitted effect of over 50% in size. Further: potency means the concentration at half of the fitted maximal effect. The method, boiled down:
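Test chemicals meet CYP2D6 plus proluciferin substrate (10 min, RT); NADPH regenerating solution then drives turnover for 1 h. Detection reagent halts the reaction; luminescence measured after 20 min.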

Experiment [8] deals with Cytochrome P450 2C9 (Homo sapiens) (UniProt P11712). Nature of the experiment: Cytochrome P450 Family 2 Subfamily C Member 9 (CYP2C9) small molecule antagonists: luciferase reporter qHTS assay (AID 1671198). Further: nearly all actives have a fitted effect of over 50% in size. Further: potency means the concentration at half of the fitted maximal effect. The method, boiled down:
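P450-Glo proluciferin substrate with CYP2C9 enzyme; 10 min RT preincubation, then NADPH regeneration 1 h at 37C; luciferin detection reagent 20 min RT, luminescence in relative luminescence units.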

Experiment [9] addresses Cytochrome P450 1A2 (Homo sapiens) (UniProt P05177). The experiment is described as follows: Cytochrome P450 Family 1 Subfamily A Member 2 (CYP1A2) small molecule antagonists: luciferase reporter qHTS assay (AID 1671199). Further: nearly all actives have a fitted effect of over 50% in size. Further: potency means the concentration at half of the fitted maximal effect. The method, boiled down:
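Steps: enzyme-substrate mix dispensed; test compounds and furafylline control pinned in; 10 min room temperature; NADPH regeneration solution added, 1 h; reaction stopped with luciferin detection reagent; luminescence read after 20 min.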
Background: In a reporter assay the amount or activity of a reporter protein is the signal.

Experiment [10] addresses Voltage-gated inwardly rectifying potassium channel KCNH2 (Homo sapiens) (UniProt Q12809). The experiment is described as follows: Human Ether-a-go-go-Related Gene (hERG) channel small molecule antagonists: fluorescence cell-based qHTS assay (AID 1671200). The method, boiled down:
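Cell line hERG-U2OS; dye FluxOR II, 1 h RT dark; Tl+ stimulus; ex 480/em 540 nm, read each second for 2 min.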

In experiment [11] the target is Cytochrome P450 3A4 (Homo sapiens) (UniProt P08684). Nature of the experiment: Cytochrome P450 Family 3 Subfamily A Member 4 (CYP3A4) small molecule antagonists: luciferase reporter qHTS assay (AID 1671201). The method, boiled down:
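Room-temperature assay throughout: 10 min compound–enzyme/substrate preincubation, 1 h reaction after NADPH regeneration solution, 20 min detection. Luciferin formed from proluciferin substrate is quantified by luminescence.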

Experiment [12] is described as follows: Caspase-3/7 induction in CHO-K1 cells by small molecules, qHTS assay (AID 1346980). Further: nearly all actives have a fitted effect of over 15% in size. The method in brief: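 Wild-type CHO-K1 cells exposed to compounds for 17hr at 37 C, 5% CO2. Caspase-3/7 activity then measured by Caspase-Glo 3/7 luminescence after 30min at room temperature.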
Experiment [13] deals with Cytochrome P450 2C19 (Homo sapiens) (UniProt P33261). The experiment is described as follows: Cytochrome P450 Family 2 Subfamily C Member 19 (CYP2C19) small molecule antagonists: luciferase reporter qHTS assay (AID 1671197). Further: nearly all actives have a fitted effect of over 65% in size. Further: potency means the concentration at half of the fitted maximal effect. The method, boiled down:
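CYP2C19 P450-Glo, 1536-well qHTS. Cpd + enzyme/proluciferin substrate 10 min RT; + NADPH regen, 37C 1 h; stop with luciferin detection reagent, 20 min RT, luminescence (RLU). Pos ctrl ketoconazole.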

For experiment [14], the target named is Nuclear receptor subfamily 1 group I member 2 (Rattus norvegicus) (UniProt Q9R1A7). The experiment is described as follows: Rat pregnane X receptor (rPXR) activation by small molecules, qHTS assay (AID 1346983). Further: nearly all actives have a fitted effect of over 20% in size. Particulars: rPXR luciferase reporter cells, One-Glo luminescence, 24 h; max activation: active compounds read high. The method, boiled down:
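Cell-based rPXR activation assay: rPXR cells, 2,000 per well, rested 5hr at 37 C, then exposed to compounds in DMSO for 24 hr at 37 C. Luciferase activity read by One-Glo luminescence after 30 min at room temperature.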

In experiment [15] the target is Nuclear receptor subfamily 1 group I member 2 (Homo sapiens) (UniProt O75469). Nature of the experiment: CYP3A4 induction through human pregnane X receptor (PXR) by small molecules, qHTS assay (AID 1346984). Further: nearly all actives have a fitted effect of over 40% in size. The method, boiled down: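 Induction measured in HepG2-based DPX-2 cells co-expressing human PXR and a CYP3A4 promoter-driven luciferase. After a 24-hour compound exposure, cells received CYP3A4 luciferin substrate at 3uM final for 3 hours, and light output was then recorded.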

Experiment [16] has the same target. The experiment is described as follows: Human pregnane X receptor (PXR) activation by small molecules, qHTS assay (AID 1346985). Further: nearly all actives have a fitted effect of over 40% in size. The method, boiled down:
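DPX-2 cells (HepG2 co-transfected with a PXR response element and a CYP3A4-promoter luciferase construct) were seeded at 2,000 per well, rested 5 hr at 37C, then exposed to DMSO-dissolved compounds for 24 hr. Activation was read as luciferase luminescence.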

SMILES strings stand for the structures. Values without a mark were called inactive. Inconclusive results are not listed. Calls of active or inactive are those of the source. Unless noted, the call rests on the fitted dose curve; in most records, active means well fitted curve in the direction sought with a large enough effect in the repeat runs; inconclusive means weak or mixed curves; inactive means no such curve, though single readings can be large; an effect the other way counts as inactive or inconclusive.
On the % scale 0 is the no-effect control and ±100 the full control effect.

Nuclear receptor subfamily 1 group I member 2 (Homo sapiens), sequence (O75469 whole entry, looked up): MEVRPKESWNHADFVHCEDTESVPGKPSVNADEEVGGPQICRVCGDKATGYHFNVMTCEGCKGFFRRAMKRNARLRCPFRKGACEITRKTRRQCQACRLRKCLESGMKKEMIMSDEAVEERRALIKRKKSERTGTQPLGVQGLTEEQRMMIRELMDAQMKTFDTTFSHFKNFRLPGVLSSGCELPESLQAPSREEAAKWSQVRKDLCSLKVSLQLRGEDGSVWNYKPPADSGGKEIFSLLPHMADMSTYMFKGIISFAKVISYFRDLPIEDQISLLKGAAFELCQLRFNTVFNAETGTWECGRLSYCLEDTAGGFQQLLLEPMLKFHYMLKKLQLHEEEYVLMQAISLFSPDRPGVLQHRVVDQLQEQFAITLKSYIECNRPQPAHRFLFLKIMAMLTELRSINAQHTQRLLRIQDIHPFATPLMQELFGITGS
Cytochrome P450 2D6 (Homo sapiens), sequence (P10635 whole entry, looked up): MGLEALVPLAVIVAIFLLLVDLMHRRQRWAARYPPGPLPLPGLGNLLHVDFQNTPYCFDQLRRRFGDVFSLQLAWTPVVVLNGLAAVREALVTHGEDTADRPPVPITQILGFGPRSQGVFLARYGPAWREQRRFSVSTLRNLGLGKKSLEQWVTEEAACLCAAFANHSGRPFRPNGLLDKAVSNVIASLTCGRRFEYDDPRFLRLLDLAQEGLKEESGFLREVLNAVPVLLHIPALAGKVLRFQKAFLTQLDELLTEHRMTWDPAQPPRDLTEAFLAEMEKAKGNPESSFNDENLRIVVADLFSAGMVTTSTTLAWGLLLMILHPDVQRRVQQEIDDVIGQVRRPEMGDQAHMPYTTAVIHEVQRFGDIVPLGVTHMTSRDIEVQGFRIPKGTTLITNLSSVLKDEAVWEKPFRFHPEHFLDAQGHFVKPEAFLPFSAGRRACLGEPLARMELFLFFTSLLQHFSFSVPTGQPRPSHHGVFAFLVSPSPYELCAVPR
Thyrotropin-releasing hormone receptor (Homo sapiens), sequence (P34981 whole entry, looked up): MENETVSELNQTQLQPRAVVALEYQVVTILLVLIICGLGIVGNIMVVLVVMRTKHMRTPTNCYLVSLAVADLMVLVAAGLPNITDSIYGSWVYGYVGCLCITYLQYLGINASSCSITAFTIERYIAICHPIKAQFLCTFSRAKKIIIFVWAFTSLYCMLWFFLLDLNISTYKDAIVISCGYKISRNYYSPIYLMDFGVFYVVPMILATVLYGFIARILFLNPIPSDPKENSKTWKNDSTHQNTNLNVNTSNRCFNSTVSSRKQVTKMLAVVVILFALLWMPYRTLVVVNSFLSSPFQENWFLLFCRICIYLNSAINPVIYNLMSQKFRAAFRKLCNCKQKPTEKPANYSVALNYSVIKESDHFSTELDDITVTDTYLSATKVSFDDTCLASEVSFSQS
Cytochrome P450 1A2 (Homo sapiens), sequence (P05177 whole entry, looked up): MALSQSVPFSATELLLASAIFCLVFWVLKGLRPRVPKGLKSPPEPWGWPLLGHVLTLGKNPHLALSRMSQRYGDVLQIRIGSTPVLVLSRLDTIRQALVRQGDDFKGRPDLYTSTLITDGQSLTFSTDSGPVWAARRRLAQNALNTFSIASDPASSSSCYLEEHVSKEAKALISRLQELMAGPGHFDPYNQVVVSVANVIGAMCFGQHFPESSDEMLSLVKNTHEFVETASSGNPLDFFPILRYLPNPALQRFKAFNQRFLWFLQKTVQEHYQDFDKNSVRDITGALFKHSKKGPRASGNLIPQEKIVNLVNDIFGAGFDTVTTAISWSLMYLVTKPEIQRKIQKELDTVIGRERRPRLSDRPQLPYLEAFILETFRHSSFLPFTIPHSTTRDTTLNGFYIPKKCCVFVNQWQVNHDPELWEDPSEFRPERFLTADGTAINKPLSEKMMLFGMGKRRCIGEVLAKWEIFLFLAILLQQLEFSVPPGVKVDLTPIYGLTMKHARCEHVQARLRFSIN
Cytochrome P450 3A4 (Homo sapiens), sequence (P08684 whole entry, looked up): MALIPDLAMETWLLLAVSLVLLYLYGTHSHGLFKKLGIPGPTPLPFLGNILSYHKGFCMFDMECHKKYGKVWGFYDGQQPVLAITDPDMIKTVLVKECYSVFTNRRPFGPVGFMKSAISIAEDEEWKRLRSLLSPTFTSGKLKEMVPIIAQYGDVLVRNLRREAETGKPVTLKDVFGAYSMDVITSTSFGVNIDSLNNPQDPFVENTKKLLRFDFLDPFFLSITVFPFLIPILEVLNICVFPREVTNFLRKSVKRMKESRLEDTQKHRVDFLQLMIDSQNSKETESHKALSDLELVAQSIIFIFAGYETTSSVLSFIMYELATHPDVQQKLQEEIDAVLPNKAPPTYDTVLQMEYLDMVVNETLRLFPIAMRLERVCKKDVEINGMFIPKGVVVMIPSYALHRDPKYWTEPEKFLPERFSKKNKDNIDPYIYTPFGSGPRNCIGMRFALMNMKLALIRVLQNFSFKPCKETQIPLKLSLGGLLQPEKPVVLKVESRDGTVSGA
Cytochrome P450 2C9 (Homo sapiens), sequence (P11712 whole entry, looked up): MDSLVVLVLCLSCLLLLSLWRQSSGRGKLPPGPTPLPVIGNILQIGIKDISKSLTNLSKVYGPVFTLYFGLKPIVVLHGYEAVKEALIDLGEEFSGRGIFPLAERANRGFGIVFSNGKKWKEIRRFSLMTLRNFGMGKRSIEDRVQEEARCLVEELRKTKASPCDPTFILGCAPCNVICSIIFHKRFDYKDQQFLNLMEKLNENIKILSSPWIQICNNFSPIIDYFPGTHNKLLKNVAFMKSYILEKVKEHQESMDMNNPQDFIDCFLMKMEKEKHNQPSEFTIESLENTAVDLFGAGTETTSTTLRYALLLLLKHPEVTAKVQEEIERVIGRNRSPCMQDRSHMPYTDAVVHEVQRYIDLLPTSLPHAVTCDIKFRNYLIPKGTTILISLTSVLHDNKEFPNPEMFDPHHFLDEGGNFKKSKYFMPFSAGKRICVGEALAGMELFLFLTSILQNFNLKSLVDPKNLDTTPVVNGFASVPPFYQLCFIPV
Voltage-gated inwardly rectifying potassium channel KCNH2 (Homo sapiens), sequence (Q12809 whole entry, looked up): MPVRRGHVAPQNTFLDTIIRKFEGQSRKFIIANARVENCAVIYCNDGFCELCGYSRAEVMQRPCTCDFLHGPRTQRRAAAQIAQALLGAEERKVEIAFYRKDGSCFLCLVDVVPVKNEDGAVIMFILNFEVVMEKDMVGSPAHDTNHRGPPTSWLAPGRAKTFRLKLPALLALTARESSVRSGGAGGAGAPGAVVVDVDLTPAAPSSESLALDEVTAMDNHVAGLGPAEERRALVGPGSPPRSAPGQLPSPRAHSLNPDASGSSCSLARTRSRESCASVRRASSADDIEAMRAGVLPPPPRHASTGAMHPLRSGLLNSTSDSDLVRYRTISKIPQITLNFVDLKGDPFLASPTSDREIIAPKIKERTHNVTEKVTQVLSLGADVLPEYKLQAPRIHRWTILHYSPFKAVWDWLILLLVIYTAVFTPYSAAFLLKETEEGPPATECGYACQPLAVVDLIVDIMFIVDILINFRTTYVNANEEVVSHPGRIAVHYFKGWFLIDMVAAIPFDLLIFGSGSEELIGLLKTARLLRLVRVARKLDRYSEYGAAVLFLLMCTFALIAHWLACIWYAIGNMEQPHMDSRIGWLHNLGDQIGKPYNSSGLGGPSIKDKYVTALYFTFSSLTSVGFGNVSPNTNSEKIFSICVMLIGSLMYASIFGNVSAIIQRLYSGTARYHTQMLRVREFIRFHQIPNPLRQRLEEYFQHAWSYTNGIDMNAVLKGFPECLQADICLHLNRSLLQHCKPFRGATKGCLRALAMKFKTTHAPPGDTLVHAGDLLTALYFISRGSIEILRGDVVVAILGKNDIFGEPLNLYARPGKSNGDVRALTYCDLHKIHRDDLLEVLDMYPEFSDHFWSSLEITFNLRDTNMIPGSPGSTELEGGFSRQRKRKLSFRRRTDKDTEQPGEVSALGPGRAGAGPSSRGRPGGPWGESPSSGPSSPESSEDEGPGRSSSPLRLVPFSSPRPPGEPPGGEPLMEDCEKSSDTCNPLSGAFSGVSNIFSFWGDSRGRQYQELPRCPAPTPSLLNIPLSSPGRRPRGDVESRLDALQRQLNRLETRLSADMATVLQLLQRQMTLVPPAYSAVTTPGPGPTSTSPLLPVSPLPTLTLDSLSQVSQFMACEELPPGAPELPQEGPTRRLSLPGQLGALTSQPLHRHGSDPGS
Cytochrome P450 2C19 (Homo sapiens), sequence (P33261 whole entry, looked up): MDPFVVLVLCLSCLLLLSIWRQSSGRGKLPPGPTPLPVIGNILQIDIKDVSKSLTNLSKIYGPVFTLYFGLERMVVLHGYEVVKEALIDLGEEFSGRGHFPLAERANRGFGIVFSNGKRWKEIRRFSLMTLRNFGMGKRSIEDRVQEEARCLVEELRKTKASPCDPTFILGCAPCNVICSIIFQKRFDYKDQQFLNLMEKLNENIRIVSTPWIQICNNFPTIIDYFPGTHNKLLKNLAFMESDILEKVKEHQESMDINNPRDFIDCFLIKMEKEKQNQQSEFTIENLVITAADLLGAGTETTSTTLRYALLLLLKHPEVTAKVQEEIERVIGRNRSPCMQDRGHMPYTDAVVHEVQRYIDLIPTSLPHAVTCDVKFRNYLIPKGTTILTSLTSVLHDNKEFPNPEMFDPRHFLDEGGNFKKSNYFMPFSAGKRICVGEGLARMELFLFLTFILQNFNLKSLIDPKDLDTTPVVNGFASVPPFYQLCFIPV
Nuclear receptor subfamily 1 group I member 2 (Rattus norvegicus), sequence (Q9R1A7 whole entry, looked up): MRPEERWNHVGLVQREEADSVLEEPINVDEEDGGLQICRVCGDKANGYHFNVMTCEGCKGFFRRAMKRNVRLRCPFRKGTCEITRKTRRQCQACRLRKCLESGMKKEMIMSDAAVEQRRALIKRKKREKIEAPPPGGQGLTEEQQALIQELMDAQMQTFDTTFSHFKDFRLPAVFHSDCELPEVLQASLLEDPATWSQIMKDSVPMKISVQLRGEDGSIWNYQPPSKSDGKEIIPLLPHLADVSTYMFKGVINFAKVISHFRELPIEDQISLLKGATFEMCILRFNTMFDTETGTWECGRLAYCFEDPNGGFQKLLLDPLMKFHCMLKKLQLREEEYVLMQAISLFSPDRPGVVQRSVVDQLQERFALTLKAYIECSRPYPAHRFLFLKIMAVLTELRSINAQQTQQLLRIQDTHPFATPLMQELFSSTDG

In the case of `CC/C=C\C#N`, the call in [1], in experiment [3] and in experiment [5] was inactive. Also, the Potency result in [2], in [4], in experiment [6], in [7], in experiment [8] and in experiment [9] was “inactive” throughout. For the same compound, the Potency result in [10] and in experiment [11] was “inactive” each time.

For `Nc1ccc2cc(S(=O)(=O)O)ccc2c1`, the compound was called inactive in [1], in [3] and in experiment [12]. Also, the Potency result in experiment [2], in [4], in experiment [10] and in [11] was “inactive” each time. The values for the Potency in experiment [7], in [13] and in [8] were 39.9 µM (active), 39.9 µM (active) and 50.2 µM (active), respectively.

Take `CC(=O)O[C@H](CC(=O)[O-])C[N+](C)(C)C`: the compound was classed as inactive in experiment [1], in [3] and in experiment [5]. In addition, the Potency result in [2], in experiment [4] and in [10] was “inactive” each time.

In the case of `CC1=CC(=O)CCC1`, the call in experiment [1], in experiment [3] and in [5] was inactive. Also, the Potency entry in experiment [2], in experiment [4], in experiment [6], in [7], in experiment [13] and in experiment [8] was “inactive” throughout. The Potency result in experiment [9], in [10] and in experiment [11] was “inactive” each time.

As for `N#CCc1ccccc1[N+](=O)[O-]`, the outcome in experiment [1], in experiment [3] and in [5] was inactive. Also, the Potency entry in [2], in experiment [4], in experiment [13], in [10] and in experiment [11] was “inactive” throughout. In addition, the Potency in [7] was 78.7 µM (active); in experiment [9], 31.3 µM (active).

On to `CCCCOCC(C)OCC(C)O` (stereo not given), for which the result in [1], in experiment [3] and in [5] was inactive. Also, the Potency entry in experiment [2], in experiment [4], in [13], in experiment [8], in experiment [10] and in [11] was “inactive” each time. Besides, the Potency in experiment [6] is 27.9 µM (active); in experiment [7] it was 29 µM (active).

Take `CCC(C)OC(=O)N1CCCCC1CCO` (stereo not given): the outcome in [1], in experiment [3] and in experiment [12] was inactive. Moreover, the Potency entry in experiment [2], in experiment [4], in experiment [6], in [7], in [10] and in experiment [11] was “inactive” in each case. Besides, the Potency in [13] is 35.6 µM (active); in experiment [8], 79.6 µM (active).

For `C(=C(c1ccccc1)c1ccccc1)c1ccccc1`, the result in experiment [1], in experiment [3] and in experiment [5] was inactive. Further, the Potency entry in experiment [2], in experiment [4], in [7] and in experiment [11] was “inactive” each time. Moreover, the Potency in experiment [13] and in [8] was 5.03 µM (active) each time.

For `O=c1[nH]c2ccccc2c(=O)n1CCCl`, the call in experiment [1], in experiment [3] and in experiment [12] was inactive. The Potency result in experiment [2], in experiment [4], in [6], in experiment [7], in experiment [13] and in experiment [8] was “inactive” each time. The Potency result in [10] and in [11] was “inactive” throughout.

As for `C=CCOCC(O)CS(=O)(=O)O` (stereo not given), the outcome in experiment [1], in experiment [3] and in experiment [12] was inactive. Further, the Potency result in experiment [2], in [4], in experiment [6], in experiment [7], in [8] and in experiment [9] was “inactive” in each case. Besides, the Potency result in experiment [10] and in [11] was “inactive” in each case. In addition, the Potency in [13] is 80.8 µM (active).

In the case of `CC(C)[C@H](N)C(=O)OCCOCn1cnc2c(=O)[nH]c(N)nc21`, the outcome in experiment [1], in experiment [3] and in [5] was inactive. The Potency entry in experiment [2], in experiment [4], in experiment [6], in experiment [15], in experiment [16] and in experiment [7] was “inactive” throughout. Moreover, the Potency result in [13], in [8], in experiment [9] and in [10] was “inactive” throughout. Further, the max activation in experiment [14] was -4.04%.

Consider `CCn1cc(C(=O)O)c(=O)c2cc(F)c(N3CCN(C)CC3)cc21`, for which the activation was 0.129% [at 11.8 µM] in [1] and -5.92% [at 19 µM] in experiment [6]. The activity change, negative = cytotoxicity in [2] was 4.23% [at 19 µM]; in experiment [4], 6.37% [at 19 µM]. The caspase activation in [3] is -0.273% [at 19 µM]. In addition, in [12], the caspase-3/7 activation was 0.47% [at 19 µM]. In addition, in experiment [14], the max activation was -0.517%. In experiment [16], the Potency entry is “inactive”.
